The panel holds about 79,000 compounds, 15% with a hit somewhere; the sample as a whole holds those more often. A number with no mark means an inactive call. Calls of active or inactive are those of the source. Cut-off read from the data, not from the text of the source: active = growth inhibition above about 70%; inactive = the rest.
Experiment: NCI Yeast Anticancer Drug Screen. Data for the mec2-1 strain (AID 157)
Conditions: S. cerevisiae mec2-1 strain, at 50.0 µM, hits give high values
In short: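 Yeast mec2-1 mutant treated with compound. Readout: growth inhibition vs vehicle controls.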
Work on `O=S(Cc1cc2c(cc1Br)OCO2)c1ccccc1` (stereo not given) yielded a growth inhibition of -33.5%. With `CC1(C)C2CCC(C2)C1/C=C1/SC(=S)NC1=O` (stereo not given) the growth inhibition was -1.55%. Molecule `Cc1cccc(NC(=O)CCl)c1C` has a growth inhibition of -37.6%. `CN1C(=O)C(=O)N(C)C(=O)C1=O` gave a growth inhibition of 11.2%. `Cc1cccc(C)c1NC(=S)NC1CC(C)CC(C)(C)C1` (stereo not given) gave a growth inhibition of 50.5%. Work on `COC(=O)C(C)n1c(C)csc1=S` (stereo not given) yielded a growth inhibition of 4.85%. Work on `COc1ccc2nc(Cl)sc2c1` yielded a growth inhibition of -17.6%. Molecule `CC(=O)NC(NC(C)=O)c1ccccc1` has a growth inhibition of -8.5%. `CCOc1ccc(NC(=O)C(=O)C(/C(=N/N)C(=O)OC)c2nc3ccc([N+](=O)[O-])cc3[nH]c2=O)cc1` (stereo not given) showed a growth inhibition of -6%. `Cc1ccc(O)c(Cc2cc(C)cc(Cc3cc(C)ccc3O)c2O)c1` showed a growth inhibition of -7.85%. `CCC(=O)Oc1ccc(C(OC(=O)CC)OC(=O)CC)cc1OC` showed a growth inhibition of -9.1%. Molecule `Cc1ccc(C(C(=O)O)C(Cl)(Cl)Cl)cc1` (stereo not given) has a growth inhibition of -11%. For `C[N+](C)(CC(=O)Nc1cc(C(F)(F)F)cc(C(F)(F)F)c1)CC(=O)Nc1ccc(Cl)c(C(F)(F)F)c1`, the growth inhibition was 99.8% (active). For `CC(=O)OC1C=CCC2C(=O)C3=C(C(=O)c4ccccc4C3=O)C(=O)C12` (stereo not given), the growth inhibition was 21.3%. Molecule `CC(C)C(=O)c1ccccc1Cl` has a growth inhibition of -7.05%. With `c1ccc(CCN=C2c3ccccc3-n3cccc32)nc1` the growth inhibition was 0.95%. Work on `CC(NC(=O)NCCCl)C1CC1` (stereo not given) yielded a growth inhibition of 0%. Molecule `CCCC[n+]1cc(C(N)=O)cc2ccccc21` has a growth inhibition of 7.3%. `NC(N)=Nc1ccc(Sc2ccc(N=C(N)N)cc2)cc1` gave a growth inhibition of -35.5%. In the case of `NC(=O)c1cc(OCc2ccccc2)nc2nc(Cl)nc(N)c12`, the growth inhibition is reported as 14.6%. For `CN(C)C(=S)Oc1cc(Cl)c(Cl)cc1Cl`, the growth inhibition was 95.6% (active). Molecule `CC1=NN2C(=O)C(c3ccccc3)SC2=NC(C)(C)C1` (stereo not given) has a growth inhibition of -18.9%. In the case of `O=C(O)c1ccc(F)cc1F`, the growth inhibition is reported as -15.9%. With `CC(=O)Nc1ccc(S(=O)(=O)Nc2ccc([N+](=O)[O-])cc2)cc1` the growth inhibition was -40%. With `COc1cc(/C=N/N=C(\N)NO)cc(OC)c1OC` the growth inhibition was 3.85%. In the case of `O=C(NO)c1ccc([N+](=O)[O-])cc1`, the growth inhibition is reported as 31.1%. Molecule `O=C(Oc1cccc2ccccc12)c1cccnc1` has a growth inhibition of -2%. In the case of `CCCCCCCSCC(O)COC(c1ccccc1)(c1ccccc1)c1ccccc1` (stereo not given), the growth inhibition is reported as -28.6%. `COc1ccc(NC(=O)C(=O)C2CNC(=O)NC2=O)c(OC)c1` (stereo not given) showed a growth inhibition of -5.8%. Molecule `N#Cc1cccc(CC(O)(c2ccccc2)c2ccccc2)c1` has a growth inhibition of 19.9%. Molecule `CN(Cc1ccccc1)C(=O)Nc1ccc(F)c([N+](=O)[O-])c1` has a growth inhibition of 28.6%. For `CCCCCCCCCCCCCCCCCC(=O)OC(C(O)C=O)C(O)C(O)CO` (stereo not given), the growth inhibition was 16.3%. Work on `CCOC(=O)N1C2C=C(C)C(ON2C(=O)c2ccccc2)C2C(C)C(=O)N21` (stereo not given) yielded a growth inhibition of -10.7%. Work on `Cc1ccc(-c2cs/c(=N\N=C3/CSC(=O)N3Cc3ccccc3)n2-c2ccccc2)cc1` yielded a growth inhibition of 22.8%. With `CCc1ccc(CC)c(OC)c1` the growth inhibition was -1.8%. With `O=C(O)CSc1n[nH]c(-c2ccccc2)n1` the growth inhibition was -4.3%. `Nc1cccc(OCc2nc(N)nc(N)c2-c2ccc(Cl)cc2)c1` gave a growth inhibition of -14.4%. Molecule `CC(=O)C(=C(c1ccccc1)c1ccccc1)c1ccccc1` has a growth inhibition of -7.8%. For `O=C(O)C1=C(C(=O)O)C2CCCC3C4CCCCC4N(N1)C23` (stereo not given), the growth inhibition was -13.9%. Molecule `Nc1ccccc1C(=O)Nc1ccccn1` has a growth inhibition of -1.1%.

Experiment: NCI Yeast Anticancer Drug Screen. Data for the sgs1 mgt1 strain (AID 161);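 note: 0% = growth of cultures given vehicle only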
Conditions: S. cerevisiae sgs1 mgt1 strain, at 50.0 µM, hits give high values
In short: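 Genetically altered yeast, compound exposure, growth inhibition relative to vehicle.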
Work on `O=S(Cc1cc2c(cc1Br)OCO2)c1ccccc1` (stereo not given) yielded a growth inhibition of -20%. Work on `CC1(C)C2CCC(C2)C1/C=C1/SC(=S)NC1=O` (stereo not given) yielded a growth inhibition of 1.55%. For `Cc1cccc(NC(=O)CCl)c1C`, the growth inhibition was -7.65%. In the case of `CN1C(=O)C(=O)N(C)C(=O)C1=O`, the growth inhibition is reported as 10.7%. With `Cc1cccc(C)c1NC(=S)NC1CC(C)CC(C)(C)C1` (stereo not given) the growth inhibition was 76.7% (active). `COC(=O)C(C)n1c(C)csc1=S` (stereo not given) showed a growth inhibition of -1.05%. `COc1ccc2nc(Cl)sc2c1` showed a growth inhibition of 41.4%. In the case of `CC(=O)NC(NC(C)=O)c1ccccc1`, the growth inhibition is reported as -5.45%. In the case of `CCOc1ccc(NC(=O)C(=O)C(/C(=N/N)C(=O)OC)c2nc3ccc([N+](=O)[O-])cc3[nH]c2=O)cc1` (stereo not given), the growth inhibition is reported as 3.5%. Work on `Cc1ccc(O)c(Cc2cc(C)cc(Cc3cc(C)ccc3O)c2O)c1` yielded a growth inhibition of 15.2%. For `CCC(=O)Oc1ccc(C(OC(=O)CC)OC(=O)CC)cc1OC`, the growth inhibition was 11.8%. For `Cc1ccc(C(C(=O)O)C(Cl)(Cl)Cl)cc1` (stereo not given), the growth inhibition was -0.75%. In the case of `C[N+](C)(CC(=O)Nc1cc(C(F)(F)F)cc(C(F)(F)F)c1)CC(=O)Nc1ccc(Cl)c(C(F)(F)F)c1`, the growth inhibition is reported as 99.8% (active). With `CC(=O)OC1C=CCC2C(=O)C3=C(C(=O)c4ccccc4C3=O)C(=O)C12` (stereo not given) the growth inhibition was 28%. `CC(C)C(=O)c1ccccc1Cl` gave a growth inhibition of -2.45%. In the case of `c1ccc(CCN=C2c3ccccc3-n3cccc32)nc1`, the growth inhibition is reported as -6.75%. `CC(NC(=O)NCCCl)C1CC1` (stereo not given) gave a growth inhibition of -4.75%. `CCCC[n+]1cc(C(N)=O)cc2ccccc21` showed a growth inhibition of 3.25%. Molecule `NC(N)=Nc1ccc(Sc2ccc(N=C(N)N)cc2)cc1` has a growth inhibition of -16.6%. For `NC(=O)c1cc(OCc2ccccc2)nc2nc(Cl)nc(N)c12`, the growth inhibition was 3.35%. For `CN(C)C(=S)Oc1cc(Cl)c(Cl)cc1Cl`, the growth inhibition was 91.3% (active). Work on `CC1=NN2C(=O)C(c3ccccc3)SC2=NC(C)(C)C1` (stereo not given) yielded a growth inhibition of 4.05%. `O=C(O)c1ccc(F)cc1F` showed a growth inhibition of 11.3%. Work on `CC(=O)Nc1ccc(S(=O)(=O)Nc2ccc([N+](=O)[O-])cc2)cc1` yielded a growth inhibition of -22.8%. In the case of `COc1cc(/C=N/N=C(\N)NO)cc(OC)c1OC`, the growth inhibition is reported as 2.4%. Molecule `O=C(NO)c1ccc([N+](=O)[O-])cc1` has a growth inhibition of 46.3%. `O=C(Oc1cccc2ccccc12)c1cccnc1` showed a growth inhibition of 6.4%. `CCCCCCCSCC(O)COC(c1ccccc1)(c1ccccc1)c1ccccc1` (stereo not given) gave a growth inhibition of -29.6%. Work on `COc1ccc(NC(=O)C(=O)C2CNC(=O)NC2=O)c(OC)c1` (stereo not given) yielded a growth inhibition of -17.6%. `N#Cc1cccc(CC(O)(c2ccccc2)c2ccccc2)c1` showed a growth inhibition of 5.1%. For `CN(Cc1ccccc1)C(=O)Nc1ccc(F)c([N+](=O)[O-])c1`, the growth inhibition was 21.9%. `CCCCCCCCCCCCCCCCCC(=O)OC(C(O)C=O)C(O)C(O)CO` (stereo not given) showed a growth inhibition of 22.2%. In the case of `CCOC(=O)N1C2C=C(C)C(ON2C(=O)c2ccccc2)C2C(C)C(=O)N21` (stereo not given), the growth inhibition is reported as -5.8%. Molecule `Cc1ccc(-c2cs/c(=N\N=C3/CSC(=O)N3Cc3ccccc3)n2-c2ccccc2)cc1` has a growth inhibition of 12.1%. With `CCc1ccc(CC)c(OC)c1` the growth inhibition was 0.4%. With `O=C(O)CSc1n[nH]c(-c2ccccc2)n1` the growth inhibition was -7.5%. `Nc1cccc(OCc2nc(N)nc(N)c2-c2ccc(Cl)cc2)c1` gave a growth inhibition of -48.9%. Molecule `CC(=O)C(=C(c1ccccc1)c1ccccc1)c1ccccc1` has a growth inhibition of -32.9%. `O=C(O)C1=C(C(=O)O)C2CCCC3C4CCCCC4N(N1)C23` (stereo not given) gave a growth inhibition of -20.4%. `Nc1ccccc1C(=O)Nc1ccccn1` showed a growth inhibition of 0.5%.
